Test results reported in PubChem BioAssay AID1159580 (chemical genetic matrix, 2015).
Values joined by “and” are separate entries in the source; they are usually repeats but may differ in a detail not shown here. Identical values can stand only once. Out of some 5,500 compounds screened, about 2,000 (36%) were called active. Another 18% or so got no clear call; they are omitted. No stated cut-off is given here; in the data, active means normalized growth mostly below about 0.91 (no sharp cut-off); inconclusive means no clear call, values can overlap the other calls; inactive means mostly above about 0.92. The list shows a part of the results.

Test: chemical genetic growth profiling, strain panel (AID 1159580);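 further: tested at 20 µM; growth read once vehicle control cultures reached saturation at 30 °C; 1 = growth at the plate median or of vehicle wells; lower values mean less growth of the strain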
Details: S. cerevisiae deletion strains, growth OD

Measured: normalized growth

Nc1ccc(S(=O)(=O)Nc2ccccn2)cc1
inactive: locus YAL013W, strain DEP1, hits give low values 1.02 | locus YAL021C, strain ccr4, hits give low values 1 | locus YAL026C, strain drs2, hits give low values 1.01 | locus YAL030W, strain snc1, hits give low values 1.01 | locus YBL061C, strain skt5, hits give low values 1.01 | locus YBR009C, strain hhf1, hits give low values 0.983 | locus YBR021W, strain FUR4, hits give low values 1.04 | locus YBR023C, strain chs3, hits give low values 1.01 | locus YBR171W, strain sec66, hits give low values 1.01 | locus YBR229C, strain ROT2, hits give low values 1.01 | locus YBR231C, strain swc5, hits give low values 1.03 | locus YBR279W, strain paf1, hits give low values 1.01 | locus YCL011C, strain gbp2, hits give low values 0.99 | locus YCL016C, strain dcc1, hits give low values 1 | locus YCL029C, strain bik1, hits give low values 1 | locus YCL069W, strain vba3, hits give low values 1 | locus YCR088W, strain abp1, hits give low values 1 | locus YDL005C, strain med2, hits give low values 1.02 | locus YDL035C, strain GPR1, hits give low values 1.01 | locus YDL040C, strain nat1, hits give low values 1.01 | locus YDL074C, strain BRE1, hits give low values 1.02 | locus YDL101C, strain DUN1, hits give low values 1 | locus YDL134C, strain PPH21, hits give low values 1.01 | locus YDL185W, strain tfp1, hits give low values 0.982 | locus YDL192W, strain arf1, hits give low values 0.996 | locus YDR001C, strain nth1, hits give low values 1.01 | locus YDR069C, strain doa4, hits give low values 1.02 | locus YDR101C, strain arx1, hits give low values 0.987 | locus YDR137W, strain rgp1, hits give low values 1.01 | locus YDR159W, strain sac3, hits give low values 0.986 | locus YDR162C, strain NBP2, hits give low values 1 | locus YDR195W, strain ref2 1.04 | locus YDR297W, strain sur2, hits give low values 1.01 | locus YDR318W, strain mcm21, hits give low values 0.988 | locus YDR334W, strain swr1, hits give low values 1.01 | locus YDR335W, strain msn5, hits give low values 1.01 | locus YDR388W, hits give low values 0.988 | locus YDR392W, strain spt3, hits give low values 0.951 | locus YDR502C, strain sam2, hits give low values 0.996 | locus YEL003W, strain gim4, hits give low values 1.02 | locus YEL037C, strain rad23, hits give low values 1.01 | locus YEL061C, strain CIN8 (second series), hits give low values 1.01 | locus YEL061C, strain CIN8, hits give low values 1.01 | locus YER015W, strain faa2, hits give low values 1.02 | locus YER016W, strain bim1, hits give low values 0.996 | locus YER110C, hits give low values 0.993 | locus YER111C, strain swi4, hits give low values 1.01 | locus YER155C, strain BEM2 (second series), hits give low values 1.01 | locus YER155C, strain BEM2, hits give low values 1.01 | locus YER167W, strain BCK2, hits give low values 1 | locus YFR010W, strain ubp6, hits give low values 1.02 | locus YGL078C, strain dbp3, hits give low values 1 | locus YGL086W, strain mad1, hits give low values 1 | locus YGL167C, strain pmr1, hits give low values 1.02 | locus YGL173C, strain kem1, hits give low values 1.02 | locus YGL227W, strain vid30, hits give low values 1.02 | locus YGL240W, strain doc1, hits give low values 1.02 | locus YGL248W, strain PDE1, hits give low values 1.02 | locus YGL253W, strain hxk2, hits give low values 0.999 | locus YGR135W, strain pre9, hits give low values 1.01 | locus YGR229C, strain SMI1, hits give low values 1.02 | locus YGR252W, strain gcn5, hits give low values 1.03 | locus YHR013C, strain ard1, hits give low values 1.01 | locus YHR027C, strain rpn1, hits give low values 1.01 | locus YHR030C, strain SLT2, hits give low values 1.01 and 0.97 | locus YHR079C, strain IRE1 (second series), hits give low values 0.992 | locus YHR079C, strain IRE1, hits give low values 0.985 | locus YHR094C, strain hxt1, hits give low values 0.99 | locus YHR129C, strain ARP1, hits give low values 1.02 | locus YHR142W, strain chs7, hits give low values 0.98 | locus YHR200W, strain rpn10, hits give low values 0.986 | locus YIL066C, strain RNR3, hits give low values 1.01 | locus YIL073C, strain SPO22, hits give low values 0.989 | locus YIL125W, strain kgd1, hits give low values 0.983 | locus YIR030C, strain dcg1, hits give low values 0.996 | locus YJL092W, strain hpr5, hits give low values 1.02 | locus YJL095W, strain BCK1 (second series), hits give low values 1.01 | locus YJL095W, strain BCK1, hits give low values 1.02 and 0.979 | locus YJL115W, strain asf1, hits give low values 1.01 | locus YJL129C, strain trk1, hits give low values 1.02 | locus YJL134W, strain LCB3, hits give low values 1 | locus YJL154C, strain vps35, hits give low values 1.02 | locus YJL164C, strain tpk1, hits give low values 0.972 | locus YJL166W, strain qcr8, hits give low values 1.02 | locus YJL168C, strain set2, hits give low values 0.99 | locus YJL187C, strain SWE1 (second series), hits give low values 1.01 | locus YJR043C, strain POL32, hits give low values 1 | locus YJR066W, strain TOR1, hits give low values 0.928
